The structures appear in SMILES notation. “And” between values parts separate entries of the source, which are not always exact repeats. Equal entries are not always repeated. Results filed as inconclusive are left out. Unmarked numbers belong to inactive results. The source made the active and inactive calls. Calls follow the shape of the dose curve; as a rule, active = well fitted cell-killing curve with a large enough effect in the repeat runs; inconclusive = weak or mixed curves, or effect the other way; inactive = flat fitted curve, though single readings scatter.
% is scaled to controls: 0 for no effect and ±100 for the full control effect; potency is read from the fitted curve at half-maximal effect.

The nature of the assay: qHTS RealTime-Glo MT Cell Viability Assay in HEK293 cells - 40 hour (AID 1224874). Also: nearly all actives have a fitted effect of over 50% in size. The following applies: RealTime-Glo luminescence; max response: active compounds read low. An excerpt: U.S. Tox21 Program National Center for Advancing Translational Sciences [NCATS] NIH Chemical Genomics Center [NCGC] U.S. Environmental Protection Agency [EPA] National Institutes of Environmental Health Sciences [NIEHS] National Toxicology Program [NTP] U.S. Food and Drug Administration [FDA] Tox21 Assay Overview: Measure of cell viability is critical in the cell-base assay. Analysis of cell viability is necessary for the characterization of cell responses to cytotoxic drugs and environmental stress. A RealTime-Glo MT Cell Viability Assay to monitor cell viability in real time of continues cell culture during 40 hours of compound treatment was used to screen Tox21 10K library compounds in Hek293 cells. The RealTime-Glo MT Cell Viability Assay is a nonlytic, homogeneous, bioluminescent method to measure cell viability in real time using a simple, plate-based method. The assay involves adding NanoLuc luciferase and a cell-permeant prosubstrate to cells in culture. Viable cells reduce the proprietary prosubstrate to generate a substrate for NanoLuc luciferase. This substrate diffuses from cells into the surrounding culture medium, where it is rapidly used by the NanoLuc Enzyme to produce a luminescent signal. The signal correlates with the number of viable cells, making the assay well suited for cytotoxicity studies.
Tox21 Assay Protocol Summary: The mixture of Hek293 cell suspension and reagents were dispensed at 600cells/6 ul/well in 1536-well tissue culture treated black solid bottom plates using a Multidrop dispenser. After the assay plates were incubated at a 37 C/5% CO2 incubator for 5 hours, 23 nL of compounds dissolved in DMSO, positive and negative controls was transferred to the assay plate by a pintool work station. The plates were incubated at 37 C for 40 hours. The luminescence intensity were measured at 0h, 8h, 16h, 24h, 32h and 40h time points using ViewLux plate reader during compound treatment.
On the technique in general: In qHTS, concentration-response curves come from the screen itself.
On to `CCN(CC)C(=S)S`, for which the Potency is 24.8 µM (active) and 4.34 µM (active) and 11 µM (active).
Turning to `Cc1cc2c3c(c1)C(c1ccccc1)=N[C@@H](NC(=O)c1ccncc1)C(=O)N3CC2`, the max response was -16.5%.
Still for that read-out and setting: for `CCc1cccc(C)c1N(C(=O)CCl)[C@@H](C)COC` the value was -25.5%; for `CNN`, 9.14%.
Still for that read-out and setting: the same measure for `CCOC(=O)Cc1ccccc1`: 17.4%.
For the molecule `CCN1CCC2(CC1)COc1cc3c(cc12)N(C(=O)c1ccc(-c2ccc(-c4nnc(C)o4)cc2C)cc1)CC3`, the Potency was 11.3 µM (active).
The same measure, in the same setting: the same measure for `S=C=NCCc1ccccc1`: 49.1 µM (active).
On to `CCN(CC)C(=O)N[C@@H]1C=C2c3cccc4[nH]cc(c34)C[C@@H]2N(C)C1`, for which the max response is -0.723%.
Turning to `COc1ccc(Cc2nccc3cc(OC)c(OC)cc23)cc1OC`, the Potency is 5.35 µM (active).
As to `CN=C=O`, the max response is 8.4%.
The same measure, in the same setting: for `CSC(=O)c1c(C(F)F)nc(C(F)(F)F)c(C(=O)SC)c1CC(C)C` the value was -19%.
`BrCC(Br)(Br)Br`: the Potency is 45.3 µM (active).
The same measure, in the same setting: the same measure for `O=S(=O)(NS(=O)(=O)C(F)(F)F)C(F)(F)F`: 1.94 µM (active).
As for `BrCCCBr`, the max response was 6.85%.
With `CCOC(=O)CCN(SN(C)C(=O)Oc1cccc2c1OC(C)(C)C2)C(C)C`, the max response was -6%.
As to `CC(C)N(C(=O)SC/C(Cl)=C/Cl)C(C)C`, the max response is -22.2%.
Take `CC(=O)[O][Sn]([c]1ccccc1)([c]1ccccc1)[c]1ccccc1`: the Potency is 0.0347 µM (active).
Turning to `OCC(Br)CBr` (stereo not given), the max response is -11.1%.
Still for that read-out and setting: the same measure for `c1ccc(N=NNc2ccccc2)cc1`: -3.75%; for `COc1ccc2[nH]cc(CCN(C(C)C)C(C)C)c2c1`: -12%.
As to `CC(C)N(C(=O)CCl)c1ccccc1`, the Potency is 49 µM (active) and 38.9 µM (active).
Regarding `N#Cc1ccc(N(CC(N)=O)CC(F)(F)F)cc1C(F)(F)F`, the max response is 0.171%.
Same read-out and setting: for `S=C=Nc1ccccc1` the value was -7.14%; for `Brc1cccc(-c2ccccc2)c1`, -11.2%.
Regarding `O=C(NC(=O)c1c(F)cccc1F)Nc1ccc(Oc2ccc(C(F)(F)F)cc2Cl)cc1F`, the Potency was 43.6 µM (active).
Turning to `O=C(O)CCCCCCNC1c2ccccc2CCc2ccccc21`, the max response is 11.4%.
Still for that read-out and setting: the same measure for `CC(=O)C(Cl)C(=O)N(C)C` (stereo not given): 3.79%.
On the same count and under the same terms, the same measure for `O=NN(CCO)CCO`: 7.2%.
As for `c1ccc(Nc2ccc(Nc3ccccc3)cc2)cc1`, the Potency was 19.4 µM (active).
Take `COC(=O)C(C)N(C(=O)c1ccco1)c1c(C)cccc1C` (stereo not given): the max response is -12.7%.
`CCCCn1cc[n+](C)c1.[Cl][Fe-]([Cl])([Cl])[Cl]`: the max response is 2.18%.
The same measure, in the same setting: the same measure for `CN1C(=O)[C@@H](NC(=O)c2cc3ccccc3[nH]2)N=C(c2ccccc2)c2ccccc21`: 20%.
Consider `O=c1[nH]c(Cl)c(Cl)cc1Cl`, for which the max response is 0.811%.
The same measure, in the same setting: for `Cc1ccn2nc(S(=O)(=O)Nc3c(F)cccc3F)nc2n1` the value was 12.5%; for `Oc1ccc(Cl)c(Cl)c1`, -18.2%.
`O=C1C(Cl)=C(Cl)C(=O)C(Cl)=C1Cl`: the Potency is 21.8 µM (active) and 21.9 µM (active).
Consider `CC(C)=CC1C(C(=O)OC(C#N)c2cccc(Oc3ccccc3)c2)C1(C)C` (stereo not given), for which the max response is -3.44%.
Same read-out and setting: for `C[C@]12CC[C@H]3[C@@H](CCC4=CC(=O)CC[C@@H]43)[C@@H]1CC[C@@H]2OC(=O)CCc1ccco1` the value was -8.1%.
For `CCC[CH2][Sn]([CH2]CCC)([O]C(C)=O)[O]C(C)=O`, the Potency was 0.0698 µM (active).
On to `CCOP(=O)(OCC)Oc1cc(C)nc(C(C)C)n1`, for which the max response is 1.52%.

These data come from PubChem BioAssay (Tox21).
